Calls of active or inactive are those of the source. Rule for the calls: active = hit-call score of the fitted dose curve at least 0.9, where 1 is the maximum; inactive = score below 0.9.

Chain of Transcription factor Sp1 (Homo sapiens) (P08047 whole entry, looked up): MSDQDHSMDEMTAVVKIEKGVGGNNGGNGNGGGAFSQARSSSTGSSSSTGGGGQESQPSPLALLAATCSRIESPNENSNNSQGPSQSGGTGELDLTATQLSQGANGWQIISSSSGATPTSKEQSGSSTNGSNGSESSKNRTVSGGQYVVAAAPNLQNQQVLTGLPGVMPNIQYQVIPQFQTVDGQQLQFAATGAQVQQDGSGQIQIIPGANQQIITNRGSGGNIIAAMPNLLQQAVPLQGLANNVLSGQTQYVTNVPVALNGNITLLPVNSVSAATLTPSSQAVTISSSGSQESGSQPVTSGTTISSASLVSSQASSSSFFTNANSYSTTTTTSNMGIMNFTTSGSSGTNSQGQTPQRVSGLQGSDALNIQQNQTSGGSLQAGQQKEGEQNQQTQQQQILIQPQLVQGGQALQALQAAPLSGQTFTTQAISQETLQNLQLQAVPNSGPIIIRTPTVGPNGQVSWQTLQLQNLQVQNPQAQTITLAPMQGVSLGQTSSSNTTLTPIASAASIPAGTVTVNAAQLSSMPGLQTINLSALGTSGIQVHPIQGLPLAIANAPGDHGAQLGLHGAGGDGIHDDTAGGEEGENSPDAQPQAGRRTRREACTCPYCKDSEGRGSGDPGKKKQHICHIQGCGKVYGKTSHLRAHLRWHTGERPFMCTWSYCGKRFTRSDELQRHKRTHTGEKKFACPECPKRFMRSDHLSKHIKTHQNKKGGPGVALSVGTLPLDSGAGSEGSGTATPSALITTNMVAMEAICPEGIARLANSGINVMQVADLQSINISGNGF

This experiment concerns the target Transcription factor Sp1 (Homo sapiens) (UniProt P08047). As to the kind of experiment: ATG_Sp1_CIS: Attagene CIS-FACTORIAL HepG2 Assay for human Specificity Protein 1 (Sp1) (AID 2282961). The following applies: HepG2 Sp1 cis-reporter transcription, actives raise or lower the signal. The procedure:
ATG_CIS is a cell-based, multiplexed-readout assay that uses HepG2, a human liver cell line, with measurements taken at 24 hours after chemical dosing in a 24-well plate.ATG_Sp1_CIS is one of 52 assay component(s) measured or calculated from the ATG_CIS assay. It is designed to make measurements of mRNA induction, a form of inducible reporter, as detected with fluorescence intensity signals by Reverse transcription polymerase chain reaction (RT-PCR) and Capillary electrophoresis technology.Data from the assay component ATG_Sp1_CIS was analyzed into 1 assay endpoint. This assay endpoint, ATG_Sp1_CIS, was analyzed with bidirectional fitting relative to DMSO as the negative control and baseline of activity. Using a type of inducible reporter, measures of mRNA for gain or loss-of-signal activity can be used to understand the reporter gene at the transcription factor-level as they relate to the gene SP1. Furthermore, this assay endpoint can be referred to as a primary readout, because this assay has produced multiple assay endpoints where this one serves a reporter gene function. To generalize the intended target to other relatable targets, this assay endpoint is annotated to the dna binding intended target family, where the subfamily is zinc finger.
Human liver HepG2 cells are transiently transfected with multiple reporter transcription units (MRTUs) in 6-well plates using FuGene 6 reagent (Roche; 3 ml FuGene/1 mg DNA). The MRTU constructs are regulated by a cis-regulating element (promoter). […] A major difference between the CIS and TRANS system is that in CIS activities of endogenous TFs are measured, whereas the TRANS assay evaluates changes in activities of exogenous, chimeric NR-Gal4 proteins. […] At the end of 24 hour incubation, total RNA was isolated using TriZol reagent (Invitrogen). The isolated RNA is then reverse-transcribed using oligo(dT) primer and Mo-MLV reverse transcriptase (Invitrogen) with DNAse I (Ambion) treatment for 30 min. The one-tenth of the produced cDNA was amplified by PCR using Taq DNA polymerase (Invitrogen) and two reporter sequence-specific primers. The PCR products were fluorescently labeled by primer extension with 6-arboxyfluorescein (6-FAM) 5'-labeled reporter sequence-specific primer (2 min at 95 C, 20 s at 68 C and 10 min at 72 C) and these products were digested with 5U of HpaI (New England Biolabs) for 2h at 37 C. The fragments were purified using Qiaquick PCR columns (Qiagen), analyzed on an ABI 3130xL genetic analyzer (Applied Biosystems) with peak positions identified by using a set of X-rhodamine (ROX)-labeled MapMarker1000 molecular weight standards (BioVentures). The raw capillary electrophoresis data was processed using Attagraph software (Attagene).
Take `COC(=O)c1ccccc1OC`: the molecule was classed as inactive. For the molecule `O=C1CCCCCCCCCCC(=O)OCCO1`, the molecule was called inactive.

In the case of `CNC(=S)NN`, the result was inactive. With `CCCCCCCCCCCCCCCCCC#N` the entry was “inactive”. For the molecule `CO[Si](CCC1CCC2OC2C1)(OC)OC` (stereo not given), the outcome was inactive.

Consider `C=CC(=O)OCC(Br)CBr` (stereo not given), for which the molecule was called inactive. In the case of `CCCCCC(C)O` (stereo not given), the outcome was inactive.

`OC1CCCC1`: the molecule was called inactive. In the case of `O=Cc1ccc(CO)o1`, the molecule was classed as inactive. To `O=C(O)c1cc2ccccc2nc1C(=O)O` belongs “inactive”; to `O=C(OCC1CCC2OC2C1)C1CCC2OC2C1` (stereo not given), “inactive”. With `CC(C)(Oc1ccc(C2CC2(Cl)Cl)cc1)C(=O)O` (stereo not given) the entry was “inactive”; with `C=CC=CC=CCCCCC`, “inactive”. `C[C@]12C=CC(=O)C=C1CC[C@@H]1[C@@H]2[C@@H](O)C[C@@]2(C)[C@H]1CC[C@]2(O)C(=O)CO`: the molecule was classed as inactive.

Consider `CCC(CC)C(=O)O`, for which the molecule was classed as inactive.

For `Nc1ccc(N=Nc2ccccc2)c(N)n1`, the molecule was called inactive.

`CC(CC=O)c1ccccc1` (stereo not given): the outcome was inactive. Take `CCCCC(CC)COCC1CO1` (stereo not given): the outcome was inactive.

As to `Cc1cc(C)c(C)cc1C`, the outcome was inactive. To `O=C(Nc1ccccc1SSc1ccccc1NC(=O)c1ccccc1)c1ccccc1` belongs “inactive”; to `CCC(CO)CO`, “inactive”; to `CCCCCCCCCCOS(=O)(=O)O`, “inactive”. To `CC(=O)OCCC1CCCCC1` belongs “inactive”; to `CC1(C)S[C@@H]2[C@H](NC(=O)COc3ccccc3)C(=O)N2[C@H]1C(=O)O`, “inactive”; to `CCOc1ccc(N)c([N+](=O)[O-])c1`, “inactive”.

For the molecule `CCOC(=O)Cc1cccc2ccccc12`, the molecule was called inactive. With `O=C(c1ccccc1)C1CCC1` the entry was “inactive”; with `CC(=O)[C@H]1[C@H](C#N)C[C@H]2[C@@H]3CC=C4C[C@@H](O)CC[C@]4(C)[C@H]3CC[C@@]21C`, “inactive”. Consider `CC(C)c1ccc2c(c1)CC[C@H]1[C@](C)(CN)CCC[C@]21C`, for which the molecule was classed as inactive. In the case of `c1c[nH]cn1`, the molecule was called inactive. With `O=CN1CCCCC1` the entry was “inactive”; with `Cc1cccc(C(=O)O)c1`, “inactive”; with `OC1OCCOC1O` (stereo not given), “inactive”. With `CC(CC=O)CCCC(C)(C)O` (stereo not given) the entry was “inactive”. Regarding `O=C1OC(=O)c2cc(Oc3ccc4c(c3)C(=O)OC4=O)ccc21`, the result was inactive. For the molecule `C=C(C)C(=O)OCCO`, the outcome was inactive.

As to `C=CC(=O)OCCC(=O)O`, the molecule was classed as inactive.

Take `COCCOCCOCCOCCOC`: the molecule was called inactive. `O=C(O)CCCC[C@@H]1SC[C@@H]2NC(=O)N[C@@H]21`: the result was inactive. With `CCCC(=O)OCc1ccccc1`, the result was inactive.

Values taken from PubChem BioAssay (EPA / NIEHS).
